Over roughly 35,000 sequences, “fluorescence intensity (a.u.)” has its median near 10,000; the highest 2% begin near 52,000. Shown is part of a subset that was picked to be rich in the highest values.
These sequences were tested against T1, OsWOX13 (Oryza sativa, UniProt Q5QMM3 1-267) (assay: protein-binding microarray (RPBM); PBS, 2% BSA, 51.3 ng/ul salmon testes DNA, 50 uM zinc acetate, 200 nM TF, 25 C, 1 h; high values mean tight binding). Settings: protein: recombinant; tags: N-terminal polyhistidine and DsRed monomer fusion (pET32a); label: CyDye5-dUTP incorporated in the synthesized complementary strand; 3' TTTTT single-stranded linker to array surface; dsDNA, one strand shown.
T1 sequence: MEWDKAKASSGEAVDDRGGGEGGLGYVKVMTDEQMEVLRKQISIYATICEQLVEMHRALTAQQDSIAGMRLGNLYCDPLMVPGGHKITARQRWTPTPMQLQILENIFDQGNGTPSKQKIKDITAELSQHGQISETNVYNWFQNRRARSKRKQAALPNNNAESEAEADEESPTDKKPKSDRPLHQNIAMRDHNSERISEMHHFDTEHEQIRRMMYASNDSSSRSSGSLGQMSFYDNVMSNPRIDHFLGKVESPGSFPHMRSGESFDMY
Procedure, shortened: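 For the binding signal, per-feature fluorescence intensity was read in arbitrary units on an Axon 4000B scanner. Before scanning, a 2% BSA-blocked custom Agilent array made double-stranded with Cy5-dUTP was washed after 1 h at 25 °C with 200 nM protein and 50 µM zinc acetate. The proteins were Ni–NTA-purified transcription factors with N-terminal polyhistidine and DsRed fusions, expressed in E. coli BL21-CodonPlus.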

In order of falling binding signal:
1. CTTGATTAGTAGTTGGTTGCTCTTCTTCTTGTTCTTGGTTCGGAGTCACCTAGTGCAG  64200 fluorescence intensity (a.u.)
2. CTCGCCGTCCATCCTTCCCTGCGTCCAATCCCCACCCTCCCGGAGTCACCTAGTGCAG  60200 fluorescence intensity (a.u.)
3. ATCTGATTTGATTTGATTTCGTACACCAGTAGCTTCAACCCGGAGTCACCTAGTGCAG  59800 fluorescence intensity (a.u.)
4. TAATTGATTAGCAGTAAGGTATTGGTTGTCCAATCTTGCTCGGAGTCACCTAGTGCAG  58400 fluorescence intensity (a.u.)
5. GGCTTAATTGTTGATTAAACATCAGGCTCTTCTTGCATATCGGAGTCACCTAGTGCAG  54900 fluorescence intensity (a.u.)
6. GTTGATTAGCATATATTATTGGTTGCATGTTAGGCTTCCACGGAGTCACCTAGTGCAG  54700 fluorescence intensity (a.u.)
7. CTGATTAATTGCCAGTAATTTGATTTCAACCTTACGTGTACGGAGTCACCTAGTGCAG  53000 fluorescence intensity (a.u.)
8. AAAATTCATGATTGATTTTGTAGTGGATCAACCTTGCCAACGGAGTCACCTAGTGCAG  52400 fluorescence intensity (a.u.)
9. ATCTGATTGATACAGTACTTATTCACTGGAGTAGTATTTCCGGAGTCACCTAGTGCAG  40800 fluorescence intensity (a.u.)
10. TGATTTCATGATTGATAGCTACATATCTTAGTTTCACACCCGGAGTCACCTAGTGCAG  40200 fluorescence intensity (a.u.)
11. CTTACGTGTAAATTGAAATTACATTGTAATTTACATTTGACGGAGTCACCTAGTGCAG  34200 fluorescence intensity (a.u.)
12. AGAATTGATTAGCTCTTGTTTCTATCATGTTAAACACATTCGGAGTCACCTAGTGCAG  33000 fluorescence intensity (a.u.)
13. ATTGATTGTAGCCAAAATAAATTTTACTAAATTTTGCCAACGGAGTCACCTAGTGCAG  32500 fluorescence intensity (a.u.)
14. GGCTAATAGTAGGTTGATTAGTCCTTATTGTGCTTGCCCTCGGAGTCACCTAGTGCAG  28500 fluorescence intensity (a.u.)
15. TTTGGTTGGATTGGATTGGATTGGATTGGCTGCTTCCCTGCGGAGTCACCTAGTGCAG  25000 fluorescence intensity (a.u.)
16. TCAAGCTTCTGCAATTTAGTTGATTGATCGAATTAATCAGCGGAGTCACCTAGTGCAG  24600 fluorescence intensity (a.u.)
17. TATATTTAATTATTGATTTGATGTAACCAATTTAGTATTACGGAGTCACCTAGTGCAG  23400 fluorescence intensity (a.u.)
18. ATTAAATAATTTCTTTGATAAAATTGTTTTGCAGGCATATCGGAGTCACCTAGTGCAG  22300 fluorescence intensity (a.u.)
19. CTTAAAACAAATGATTGTTTACGTTCCGTCAATCATGCCCCGGAGTCACCTAGTGCAG  21200 fluorescence intensity (a.u.)
20. GTTACCTATTAATTAATAGGAAGATGATATAAATAGTTTACGGAGTCACCTAGTGCAG  19400 fluorescence intensity (a.u.)
21. TTCGTAAATTTGATCGAATTTGGCTTTTAGACGCTGGACACGGAGTCACCTAGTGCAG  19200 fluorescence intensity (a.u.)
22. CTGGTTCTTGATTATTATTAGGATTAGTTTGTTCCTTTGTCGGAGTCACCTAGTGCAG  16900 fluorescence intensity (a.u.)
23. GTTAGTAATGTTGATTAGTGCATGGCTTATTTGGTTGCACCGGAGTCACCTAGTGCAG  15600 fluorescence intensity (a.u.)
24. CTAATTTTATGGTTAATGGACACGATTTAATCTAGACTCTCGGAGTCACCTAGTGCAG  13800 fluorescence intensity (a.u.)
25. ATTGGTCCATTAGCACGTGATTAATTAAGTATTTGCTATTCGGAGTCACCTAGTGCAG  11200 fluorescence intensity (a.u.)
26. ATGTTCCTGATTACCCGGTTAGTAAAATTTGAATCGTACTCGGAGTCACCTAGTGCAG  10600 fluorescence intensity (a.u.)
27. TGGAGTGGTGATTTGCTCTCTCTTGAGTGTTGATTAGTGGCGGAGTCACCTAGTGCAG  9250 fluorescence intensity (a.u.)
28. TATGACAGGTGGGATTAGGTATTAATAGTGTAGTATGTAACGGAGTCACCTAGTGCAG  8510 fluorescence intensity (a.u.)
29. ACTATTCTATTATGATGATTAGGCTGTTATTGGTTGAAGTCGGAGTCACCTAGTGCAG  7170 fluorescence intensity (a.u.)
30. ATAATAAGTTAAAACCTAATCAATCATACGCTAATGACTTCGGAGTCACCTAGTGCAG  6780 fluorescence intensity (a.u.)
31. TATAATTACATTGTAACTGTATTGTAAATACATTTTAATTCGGAGTCACCTAGTGCAG  5830 fluorescence intensity (a.u.)
32. TCTCCGTCCCCATCACCCTCGCAATTACTCCACCCGCCGGCGGAGTCACCTAGTGCAG  5550 fluorescence intensity (a.u.)
33. CAACTAAACTTTTAATTTTAGCATAAACTAAACAGACCCACGGAGTCACCTAGTGCAG  5430 fluorescence intensity (a.u.)
34. TATGATTCTTTTCTAAAAGATTGATACGACATATCAATATCGGAGTCACCTAGTGCAG  5300 fluorescence intensity (a.u.)
35. GTATTAATCACATTTCATTTCAACTTTTGATTCTGATATGCGGAGTCACCTAGTGCAG  5200 fluorescence intensity (a.u.)
36. TAAATTGTACATGATATATGTCAAGTGTCAACGTCTGATTCGGAGTCACCTAGTGCAG  5030 fluorescence intensity (a.u.)
37. ACTCCACACACTGATCAACACTAATCAGCATGTACATTTGCGGAGTCACCTAGTGCAG  4090 fluorescence intensity (a.u.)
38. TAGGCCCACTAATTAGGCCCATCCAACACGCCGTCCGACGCGGAGTCACCTAGTGCAG  4020 fluorescence intensity (a.u.)
39. TCGTTCTTCATGGTTGGGGCTGATTAGGTTGATGAGATAGCGGAGTCACCTAGTGCAG  3850 fluorescence intensity (a.u.)
40. CCTTCATTCATTTCCTAATCCCAATCCCACCCTCCATTTCCGGAGTCACCTAGTGCAG  3570 fluorescence intensity (a.u.)
41. GTCTTGTTCATAATAGACTGGACTCTTTGATTCCTGTGTGCGGAGTCACCTAGTGCAG  3330 fluorescence intensity (a.u.)
42. ATAATAAATATATTTACATTTAGACCCTCGATGTGTCATCCGGAGTCACCTAGTGCAG  3230 fluorescence intensity (a.u.)
43. AGGATCAAAATTGCATGATTTTGTATAGTTTAGGGATGAACGGAGTCACCTAGTGCAG  3210 fluorescence intensity (a.u.)

Reference: PMC7819943, “Rice protein-binding microarrays: a tool to detect cis-acting elements near promoter regions in rice”
